# Compounds with a hit are over-represented: about 6.8% of the library has one in this group of screens.
# Pf Dd2 growth: P. falciparum Dd2 growth inhibition; 94,000 tested, 2.3% active; activity change, % at 10 µM; SYBR Green, 72 h; stronger effect = lower value; in the data active means activity change below about -80%; inconclusive means no clear call, values can overlap the other calls
# T cruzi growth-1: T. cruzi proliferation inhibition | T. cruzi beta-gal in NIH3T3, GalScreen luminescence, 90 h | 77,000 tested, 5.9% active | inhibition, % at 8.34 µM;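 active means mean inhibition above about 93%, with at least 55% of replicates each passing it, limit read from the data, passing the limit was not always enough; inconclusive means only one of those two conditions holds; inactive means neither condition holds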
# C diff growth: inhibitors of Clostridium difficile growth; Clostridium difficile clinical isolate growth, OD600, 24 h; stronger effect = lower value; growth activity, negative = inhibition, % at 16 µg/mL (by protocol); 86,000 tested, 0.25% active; AID 1259249;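 active means mean growth activity at or below -80% and every replicate also at or below -80%; inconclusive means mean at or below -80% but some replicate above -80%; inactive means mean growth activity above -80%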;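 further: 0% = DMSO wells and -100% = levofloxacin 16 µg/mL wells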
# T cruzi growth-2: blocks T. cruzi growth in NIH3T3 host cells; 5,600 tested, 72% active; shares compounds with T cruzi growth-1; T. cruzi beta-gal in NIH3T3, GalScreen luminescence, 90 h; inhibition, % at 8.35 µM;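 active means mean replicate inhibition above about 95% and at least 55% of replicates individually reaching it, limit read from the data; inconclusive means only one of the two criteria is met; inactive means neither criterion is met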
# T cruzi growth-3: blocks T. cruzi growth in NIH3T3 host cells. inhibition, % at 2.09 µM. 5,600 tested, 21% active. shares compounds with T cruzi growth-1. T. cruzi beta-gal in NIH3T3, GalScreen luminescence, 90 h. AID 651740;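 active means mean inhibition above about 95%, with at least 55% of replicates also reaching it, limit read from the data; inconclusive means meets just one of the two conditions; inactive means meets neither condition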;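 further: plate controls were neutral control median for no effect and positive control median for full effect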
# 3T3 cytotox: NIH/3T3 (mouse) viability loss. shares compounds with T cruzi growth-1. NIH/3T3 viability, CellTiter-Glo ATP luminescence, 90 h. cytotoxicity (signal decrease), % at 8.35 µM. 5,600 tested, 14% active;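 active means mean signal decrease across replicates above about 35% based on untreated-well scatter, with enough replicates individually passing, limit read from the data; inconclusive means no rule stated though some were filed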;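 further: 0% = median of neutral control wells and 100% = median of positive control wells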
# NIH3T3 tox 2: cytotoxicity in mouse NIH/3T3 fibroblasts; shares compounds with T cruzi growth-1; NIH/3T3 viability, CellTiter-Glo ATP luminescence, 90 h; inhibition, % at 24.9 µM; 5,600 tested, 56% active;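 active means mean loss of cell viability signal at or above a set limit, and enough replicates individually reaching it; inconclusive means meets only the mean limit or only the replicate share; inactive means meets neither condition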;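 further: 0% = median of neutral control wells and 100% = median of positive control wells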
# * = called active by the depositor; ? = inconclusive; . = no result shown; + = active, no number.
SMILES,Pf Dd2 growth,T cruzi growth-1,C diff growth,T cruzi growth-2,T cruzi growth-3,3T3 cytotox,NIH3T3 tox 2
COc1ccccc1-c1ccc2c(c1)[C@H]1[C@H](CCN1C(=O)C1CC1)[C@@H](CO)N2,4,98*,-1,107*,88,-7,1
CN1CCN(C(=O)C[C@@H]2CC[C@@H]3[C@H](COC[C@H](O)CN3CC3CC3)O2)CC1,7,-32,1,.,.,.,.
COc1ccc(CN(C)C[C@H]2Oc3ccc(NS(=O)(=O)c4ccc(F)cc4)cc3CC(=O)N([C@@H](C)CO)C[C@@H]2C)cc1,14,49,-8,.,.,.,.
C[C@H]1CN([C@@H](C)CO)C(=O)c2cccc(N(C)C)c2O[C@@H]1CN(C)Cc1ccc(C(=O)Nc2ccccc2N)cc1,?,87,-3,.,.,.,.
O=C(CCN1CCCCC1)N[C@H]1CC[C@H](CCNC(=O)c2cc(Cl)cc(Cl)c2)O[C@@H]1CO,-13,-94,.,.,.,.,.
O=C(CC(F)(F)F)N1C[C@@H]2[C@H](c3ccccc31)[C@@H](CO)N2C(=O)C1CCCC1,-4,9,-4,.,.,.,.
C[C@H](CO)N1C[C@H](C)[C@H](CN(C)Cc2ccc(Oc3ccccc3)cc2)Oc2c(NC(=O)Nc3ccc4c(c3)OCO4)cccc2C1=O,-13,88,-2,.,.,.,.
O=C(CC1CC1)N1CC[C@@H]2[C@@H](CO)Nc3ccc(-c4ccc(F)cc4)cc3[C@@H]21,7,?,0,104*,64,18,12
C[C@H](CO)N1C[C@H](C)[C@@H](CN(C)CC2CCCC2)Oc2cc(C3=CCCC3)ccc2S1(=O)=O,-59,103*,8,103*,65,8,107*
COc1ccc(NC(=O)Nc2ccc3c(c2)C(=O)N([C@H](C)CO)C[C@H](C)[C@H](CN(C)Cc2ccc(-c4ccccc4)cc2)O3)cc1,13,?,.,100*,22,-6,19
O=C(c1cccc(F)c1)N1CCCCN2[C@H](C1)[C@@H](c1ccc(/C=C/c3ccccc3)cc1)[C@@H]2CO,-50,111*,-6,92,83,54*,39*
Cc1cccc(S(=O)(=O)N2CCCCN3[C@H](C2)[C@H](c2ccc(C#C[C@H](C)O)cc2)[C@@H]3CO)c1,-17,110*,16,110*,63,41*,14
C[C@H](CO)N1C[C@H](C)[C@@H](CN(C)C(=O)Cc2ccncc2)Oc2cc(C#Cc3ccccc3F)ccc2S1(=O)=O,-51,.,-5,.,.,.,.
CC=Cc1ccc2n(c1=O)C[C@@H]1[C@@H](CO)[C@H](C(=O)NCCCN(C)C)[C@H]2N1C(=O)c1ccccc1F (mixture of isomers),.,+,0,57,-62,-3,8
Cc1noc(C)c1NC(=O)N(C)C[C@H]1Oc2ccc(NC(=O)Cc3cn(C)c4ccccc34)cc2C(=O)N([C@H](C)CO)C[C@H]1C,0,53,.,.,.,.,.
C[C@@H]1CN([C@H](C)CO)C(=O)c2cc(C#Cc3ccccc3)cnc2O[C@H]1CN(C)C(=O)c1ccccn1,-24,111*,-5,101*,62,11,30*
CCCNC(=O)N(C)C[C@H]1Oc2cc(-c3ccccc3F)ccc2S(=O)(=O)N([C@H](C)CO)C[C@H]1C,26,.,2,.,.,.,.
O=C(C[C@@H]1C=C[C@@H](NC(=O)Nc2ccc(C(F)(F)F)cc2)[C@@H](CO)O1)NCc1ccccn1,-12,14,-4,.,.,.,.
COc1ccc(CN(C)C[C@@H]2OCCCC[C@@H](C)Oc3ccc(NC(=O)Nc4ccc(F)cc4)cc3C(=O)N([C@@H](C)CO)C[C@H]2C)cc1,-63,20,6,.,.,.,.
Cc1ccccc1-c1ccc2c(c1)O[C@@H](CN(C)C(=O)Nc1ccccc1)[C@@H](C)CN([C@H](C)CO)S2(=O)=O,-17,31,1,.,.,.,.
CC(C)NC(=O)NCC[C@@H]1CC[C@@H](NS(=O)(=O)c2ccc(-c3ccccc3)cc2)[C@@H](CO)O1,4,-65,-7,.,.,.,.
CCCC(=O)N1CC2(C1)CN(C(=O)COC)[C@H](CO)c1c2c2ccc(OC)cc2n1C,32,.,5,.,.,.,.
C[C@H]1CN([C@@H](C)CO)C(=O)Cc2cc(NC(=O)Nc3ccc4c(c3)OCO4)ccc2O[C@@H]1CN(C)Cc1ccc(Oc2ccccc2)cc1,-36,70,4,.,.,.,.
COC(=O)[C@H]1[C@H](CO)[C@H]2Cn3c(ccc(-c4ccccc4)c3=O)[C@H]2N1C(=O)CC1CC1,.,-32,-16,.,.,.,.
O=C(c1cccc(F)c1)N1CC[C@@H]2[C@H](CO)Nc3ccc(-c4ccccc4F)cc3[C@@H]21,9,31,-7,.,.,.,.
SMILES,Pf Dd2 growth,T cruzi growth-1,C diff growth,T cruzi growth-2,T cruzi growth-3,3T3 cytotox,NIH3T3 tox 2
COc1cccc(S(=O)(=O)N2CCCCN3[C@@H](CO)[C@@H](c4ccc(C#CC5CC5)cc4)[C@@H]3C2)c1,-67,53,45,.,.,.,.
COc1ccc(CNC(=O)c2cc3c(c(-c4cccc(-c5ccc(C#N)cc5)c4)n2)[C@H](CCO)N([S@@](=O)C(C)(C)C)C3)cc1,-69,?,.,103*,93,19,30*
CO[C@H]1CN(C)C(=O)c2cc(NC(=O)c3ccc(F)cc3)ccc2OC[C@@H](C)NC[C@@H]1C,13,-32,9,.,.,.,.
CC(C)NC(=O)Nc1ccc2c(c1)C(=O)N([C@@H](C)CO)C[C@@H](C)[C@@H](CN(C)Cc1ccc3c(c1)OCO3)OCCCC[C@H](C)O2,-44,32,11,.,.,.,.
O=C(Cc1ccccc1)N1CC(=O)N2[C@H](C1)[C@@H](c1ccc(-c3ccc(F)cc3)cc1)[C@@H]2CO,-11,.,-4,.,.,.,.
CO[C@H]1CN(C)C(=O)c2cc(NC(=O)C3CCCC3)ccc2OC[C@H](C)N(C(C)=O)C[C@@H]1C,11,-21,-1,.,.,.,.
C[C@H]1CN([C@@H](C)CO)S(=O)(=O)c2ccc(C3=CCCC3)cc2O[C@@H]1CN(C)Cc1ccncc1,-23,117*,0,98*,?,45*,97*
COCC(=O)Nc1ccc2c(c1)C(=O)N(C)[C@@H]1CC[C@H](CC(=O)NCCc3ccccc3)O[C@H]1CO2,-7,-3,-5,.,.,.,.
C[C@@H](NC(=O)[C@@H]1N[C@@H]2c3ccc(C4=CCCCC4)c(=O)n3C[C@@H]2[C@H]1CO)c1ccccc1,4,101*,4,109*,-4,2,7
C[C@H]1CN([C@@H](C)CO)C(=O)c2cc(Br)cnc2O[C@H]1CN(C)C(=O)NC1CCCC1,17,.,2,.,.,.,.
COc1ccccc1-c1ccc2c(c1)O[C@@H](CN(C)S(=O)(=O)c1ccc(F)cc1)[C@H](C)CN([C@@H](C)CO)S2(=O)=O,-82*,108*,1,109*,79,27,?

# Compound activity (PubChem BioAssay)
